# Measurements published in PubChem BioAssay (NCI).
# The panel holds about 79,000 compounds, 15% with a hit somewhere; the sample as a whole holds those more often. A number with no mark means an inactive call. The source made the active and inactive calls. Rule as the data show it: active = growth inhibition above about 70%; inactive = the rest.
# Experiment: NCI Yeast Anticancer Drug Screen. Data for the bub3 strain (AID 167)
# Conditions: S. cerevisiae bub3 mutant strain, at 50.0 µM (retest, dose inferred, filed as 5.0), stronger effect = higher value
# Method in brief: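 Screening used yeast with an engineered genetic alteration affecting cell cycle control. Compound-exposed cultures were compared with vehicle cultures, and reduced growth was taken as inhibition.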
row,Compound,growth inhibition
1,CN(Cc1cc(C(C)(C)C)cc(Br)c1O)Cc1cc(C(C)(C)C)cc(Br)c1O,71% (active)
2,Oc1cc2c(cc1C(c1ccc(F)cc1)N1CCCCC1)OCO2 (configuration not stated),54%
3,CCCCCCCN(CCCCCCC)CC(O)Cc1cc2c(c3ccccc13)CCCC2 (configuration not stated),96% (active)
4,Cc1c2ccncc2c(C)c2c1sc1ccccc12,95% (active)
5,c1ccc2c(c1)OCC(CNCCNCC1COc3ccccc3O1)O2 (configuration not stated),55%
6,CC(C)(C)c1ccc(Sc2ncnc3ccccc23)cc1,90% (active)
7,C(#Cc1ccccc1)Sc1ccccc1,9%
8,CCOC(=O)NC(NNc1ccc([N+](=O)[O-])cc1[N+](=O)[O-])(C(F)(F)F)C(F)(F)F,97% (active)
9,O=C1/C(=C/c2cccc(O)c2)COc2ccccc21,95% (active)
10,CNC1=C2NC(=O)/C(C)=C\C=C\C(C)C(O)C(C)C(O)C(C)C(OC(C)=O)C(C)C(OC)/C=C/OC3(C)Oc4c(C)c(O)c(c(c4C3=O)C1=O)C2=O (configuration not stated),58%
11,COc1ccc(Cc2c(-c3ccc(C)cc3)n[nH]c(=O)c2C2C(=O)N(c3ccccc3)N=C2c2ccccc2)cc1 (configuration not stated),96% (active)
12,Cc1ccc(Cc2n[nH]c(=O)n2N2C(=O)c3ccccc3C2=O)cc1,13%
13,COc1cc2c(c(C3C(=O)N(C)c4ccc(Br)cc43)c1OC)OCO2 (configuration not stated),-1%
14,CCCCCCCCC1N(C)CCCN1C,98% (active)
15,C1=Cc2ccccc2/C1=C/c1ccccc1,95% (active)
16,COC(=O)c1ccc2ccccc2c1C(=O)c1ccc(F)cc1,97% (active)
17,CCNC(=S)N/N=C(/C)c1cccc(/C(C)=N\NC(=S)NCC)n1,38%
18,c1ccc2c(c1)ccc1ncccc12,62%
19,Cc1nc(N)nn1C,-2%
20,COC(=O)C1=C(C)NC(C)=C(C(=O)OC)C1c1ccc(NCc2ccccc2)c([N+](=O)[O-])c1,68%
21,CCc1ccccc1NC(=O)C(C#N)C1=C(Cl)C(=O)c2ccccc2C1=O (configuration not stated),98% (active)
22,O=C(O)c1ccc2ccccc2c1C(=O)c1cccc2ccccc12,3%

# Same assay, conditions: S. cerevisiae bub3 mutant strain, at 50.0 µM, stronger effect = higher value
row,Compound,growth inhibition
1,CCN(CC)CCOC(=O)C1CCCCC1C(=O)C1CCCCC1 (configuration not stated),0.85%
2,O=c1c2cc(Br)ccc2ncn1COCc1ccccc1,83.5% (active)
3,C=C1C(=O)OC2C1CCC(=C)C1CC(O)C(=C)C12 (configuration not stated),92.5% (active)
4,CCC(CC)=NNc1ccc([N+](=O)[O-])cc1,97.9% (active)
5,CCN(CC)CCNc1ccc(C)c2oc3ccc(O)cc3c(=O)c12,81.7% (active)
6,CCOC(=O)C[P+](c1ccc(C)cc1)(c1ccc(C)cc1)c1ccc(C)cc1,91% (active)
7,Cc1ccc(C)c(C(=O)/C=C/C(=O)O)c1,64.1%
8,CCCC/C=C(/CCCCOCOCCOC)[Si](C)(C)C,11.7%
9,C=C1C2Oc3ccccc3C1N(c1ccccc1)O2 (configuration not stated),9.45%
10,NC(=O)N/N=C1/CC2CCCCC2c2ccccc21 (configuration not stated),86.2% (active)
11,CC(CCN)(CCN)[N+](=O)[O-],6.9%
12,COC(=O)/C=C(\NC1CC(OC2C[C@](O)(C(C)=O)Cc3c(O)c4c(c(O)c32)C(=O)c2c(OC)cccc2C4=O)OC(C)C1O)C(=O)OC (some centres not stated),74.2% (active)
13,CCOc1ccc(N=Nc2ccccc2)cc1,-12.6%
14,O=C(CNS(=O)(=O)Cc1ccccc1)NCC(=O)NNc1ccccc1,20.1%
15,CC1(C)c2ccccc2Cc2cc3ccccc3nc21,94% (active)
16,CC(=O)Nc1ccc(C(C)(C)c2ccc(C)cc2)cc1,57.5%
17,CC[C@]1(O)C[C@H]2[C@@H]3CCc4cc(OC)ccc4[C@H]3CC[C@]2(C)[C@H]1O,49.8%
18,CCCCSc1nc2c([nH]1)c(=S)n(C)c(=S)n2C,66.3%
19,CN(Cc1cc(C(C)(C)C)cc(Br)c1O)Cc1cc(C(C)(C)C)cc(Br)c1O,81.3% (active)
20,Oc1cc2c(cc1C(c1ccc(F)cc1)N1CCCCC1)OCO2 (configuration not stated),84.4% (active)

row,Compound,growth inhibition
1,CCCCCCCN(CCCCCCC)CC(O)Cc1cc2c(c3ccccc13)CCCC2 (configuration not stated),94.7% (active)
2,Cc1c2ccncc2c(C)c2c1sc1ccccc12,84.5% (active)
3,c1ccc2c(c1)OCC(CNCCNCC1COc3ccccc3O1)O2 (configuration not stated),58.3%
4,CC(C)(C)c1ccc(Sc2ncnc3ccccc23)cc1,92.5% (active)
5,C(#Cc1ccccc1)Sc1ccccc1,-30.8%
6,CCOC(=O)NC(NNc1ccc([N+](=O)[O-])cc1[N+](=O)[O-])(C(F)(F)F)C(F)(F)F,98% (active)
7,O=C1/C(=C/c2cccc(O)c2)COc2ccccc21,95.8% (active)
8,CNC1=C2NC(=O)/C(C)=C\C=C\C(C)C(O)C(C)C(O)C(C)C(OC(C)=O)C(C)C(OC)/C=C/OC3(C)Oc4c(C)c(O)c(c(c4C3=O)C1=O)C2=O (configuration not stated),52%
9,COc1ccc(Cc2c(-c3ccc(C)cc3)n[nH]c(=O)c2C2C(=O)N(c3ccccc3)N=C2c2ccccc2)cc1 (configuration not stated),97.5% (active)
10,Cc1ccc(Cc2n[nH]c(=O)n2N2C(=O)c3ccccc3C2=O)cc1,-25.1%
11,COc1cc2c(c(C3C(=O)N(C)c4ccc(Br)cc43)c1OC)OCO2 (configuration not stated),-1.85%
12,CCCCCCCCC1N(C)CCCN1C,99% (active)
13,C1=Cc2ccccc2/C1=C/c1ccccc1,96.7% (active)
14,COC(=O)c1ccc2ccccc2c1C(=O)c1ccc(F)cc1,97.4% (active)
15,CCNC(=S)N/N=C(/C)c1cccc(/C(C)=N\NC(=S)NCC)n1,54.2%
16,c1ccc2c(c1)ccc1ncccc12,46.9%
17,Cc1nc(N)nn1C,44.2%
18,COC(=O)C1=C(C)NC(C)=C(C(=O)OC)C1c1ccc(NCc2ccccc2)c([N+](=O)[O-])c1,6.45%
19,CCc1ccccc1NC(=O)C(C#N)C1=C(Cl)C(=O)c2ccccc2C1=O (configuration not stated),97.3% (active)
20,O=C(O)c1ccc2ccccc2c1C(=O)c1cccc2ccccc12,83.2% (active)
